About 390 (0.39%) of roughly 99,000 compounds were called active. The entries come from a sample that favours actives as a whole. Unmarked numbers belong to inactive results. No stated cut-off is given here; in the data, active means TR-FRET ratio above about 2000; inactive means the rest.
Experiment: TR-FRET detection interference compounds, artefact control for PPARgamma SRC-3 recruitment agonists, biochemical, TR-FRET ratio (AID 1048)
Settings: TR-FRET artefact counter-screen, PPARgamma/SRC-3 format; at 8 µM; hits give high values
Work on `Fc1ccccc1Cc1ccc(Cl)nn1` yielded a TR-FRET ratio of 1250.
Compound `O=C(Nc1ccc(NC(=O)c2ccco2)c(Cl)c1)c1cccc([N+](=O)[O-])c1` has a TR-FRET ratio of 1700.
For `CCN(C(=O)COC(=O)c1cc(NS(=O)(=O)c2ccc(Cl)c([N+](=O)[O-])c2)ccc1O)C1CCCCC1`, the TR-FRET ratio was 1460.
With `Cc1c(C(=O)Nc2ccccc2)sc2nc3n(c(=O)c12)CCCCC3` the TR-FRET ratio was 1500.
`CCOc1ccc(NC(=O)c2cc(C)nc3ccccc23)cc1` gave a TR-FRET ratio of 1470.
For `CC(C)(C)NC(=O)c1ccc(Cn2cc(C(F)(F)F)ccc2=O)cc1`, the TR-FRET ratio was 1730.
`CN(Cc1ccccn1)Cc1nc(-c2ccc(Cl)cc2)no1` gave a TR-FRET ratio of 1430.
With `Fc1ccc(COc2cccc(-c3n[nH]c(=S)o3)c2)cc1` the TR-FRET ratio was 2970 (active).
`CCc1nnc(NC(=O)CSc2nnnn2-c2cccc(C(C)=O)c2)s1` showed a TR-FRET ratio of 1550.
For `CCCOc1ccc(N/C=C/C(=O)C(C)(C)C)cc1`, the TR-FRET ratio was 1370.
For `O=[N+]([O-])c1ccccc1SNc1ccccn1`, the TR-FRET ratio was 1510.
For `CC1Cc2ccccc2N1C(=O)CSc1nnc(-c2ccc(S(=O)(=O)N3CCCC3)cc2)n1C` (configuration not stated), the TR-FRET ratio was 1610.
`CN1CCN(S(=O)(=O)c2cccc(C(=O)O)c2)CC1` gave a TR-FRET ratio of 1540.
For `S=c1[nH]nc(COc2ccccc2)n1-c1ccccc1`, the TR-FRET ratio was 1490.
For `CC/C(Cc1ccccc1)=N/NC(=O)CCn1nnc2ccccc21`, the TR-FRET ratio was 1860.
For `CCOc1ccc(N2C(=O)CN(c3cccc4ccccc34)C2=S)cc1`, the TR-FRET ratio was 1810.
`CCCCOc1ccc(N(CC(=O)NC(C)C)C(=O)CCC(=O)Nc2ccccn2)cc1` showed a TR-FRET ratio of 1760.
`CCOc1ccc(NC(=O)CSc2nc3ccccc3c(=O)n2Cc2cccs2)cc1` showed a TR-FRET ratio of 1640.
With `COc1cccc(NC(=O)CC(c2ccc(OC(C)C)cc2)c2ccccc2OC)c1` (configuration not stated) the TR-FRET ratio was 1470.
`Cc1cccc(-c2ncc(CN3CCC(CO)(CCCc4ccccc4)CC3)cn2)c1` showed a TR-FRET ratio of 1420.
`Cc1cccc2nc(CSc3nc4[nH]ncc4c(=O)n3-c3cccc(Cl)c3)cc(=O)n12` showed a TR-FRET ratio of 1540.
With `CCOC(=O)c1c(NC(=S)Nc2ccccc2C)sc2c1CCC2` the TR-FRET ratio was 1790.
In the case of `Cc1c(Cl)c([N+](=O)[O-])nn1CC(=O)NCC1CCCO1` (configuration not stated), the TR-FRET ratio is reported as 1690.
Compound `CC(NC(=O)COC(=O)c1ccc(Cl)cc1O)c1ccc(F)cc1` (configuration not stated) has a TR-FRET ratio of 1480.
Compound `CC(C)N1CCC(NC(=O)Nc2ccccc2)CC1` has a TR-FRET ratio of 1620.
`OCCC1CN(Cc2cnc(-c3ccccc3)s2)CCN1CCc1ccccc1` (configuration not stated) showed a TR-FRET ratio of 1800.
For `Cc1nc(N2CCC(C)CC2)c2c(C)c(C(=O)Nc3cc(F)ccc3C)sc2n1`, the TR-FRET ratio was 2360 (active).

From PubChem BioAssay AID1048 (The Scripps Research Institute Molecular Screening Center, 2008)
